{"source": "PubChem BioAssay AID720553", "about": "(National Center for Advancing Translational Sciences (NCATS), 2013)", "note": "Among all 340,000 compounds or so, about 3,300 (0.97%) were called active. For the sample, actives were picked, then their nearest neighbours and some compounds at random. Values without a mark were called inactive.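 How the source made its calls: active means maximum activity change below -70%; inconclusive means maximum activity change from -70% to -50%; inactive means maximum activity change above -50%.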 On the % scale 0 is the no-effect control and ±100 the full control effect."}
{"test_system": "Potassium voltage-gated channel subfamily H member 2, brain isoform KCNH2 3.1 (human)", "assay": "qHTS for Inhibitors of KCHN2 3.1: Mutant qHTS", "conditions": "U2OS KCNH2 3.1, thallium flux FluxOr; hits give low values", "summary_of_the_method": "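Steps: virus added to U2OS suspension (4 h, RT, dark); medium with 10% FBS added, cells plated, 37 C overnight; FluxOr/Red40 loading buffer 45 min RT; stimulation buffer, 2 min kinetic read; rate constant normalized.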"}
{"smiles": "COCC(=O)Nc1c(C(=O)N2CCCC2)oc2ccccc12", "activity change": "6.72%"}
{"smiles": "Nc1cc(=O)c2[nH]cnc2[nH]1", "activity change": "4.52%"}
{"smiles": "COC(=O)N(C)C[C@@H]1OCc2cnnn2CCCC(=O)N([C@@H](C)CO)C[C@@H]1C", "activity change": "5.22%"}
{"smiles": "CN(Cc1c(F)cccc1Cl)C(=O)COC(=O)Cn1cnc2ccccc2c1=O", "activity change": "2.53%"}
{"smiles": "COc1cc(NC(=O)C2=C(C)OCCS2)c(Cl)cc1C(=O)NCCCN1CCCC(C)C1", "note": "(stereo unspecified)", "activity change": "-7.47%"}
{"smiles": "CC1=C(C(=O)OC2CCCCC2)C(c2ccccc2F)NC(=O)N1", "note": "(stereo unspecified)", "activity change": "8.03%"}
{"smiles": "CCOc1ccc(C2c3[nH]c4ccccc4c3CCN2Cc2cn(CC)nc2C)cc1", "note": "(stereo unspecified)", "activity change": "-7.11%"}
{"smiles": "CCOc1ccc(Br)cc1S(=O)(=O)N1CCC(C(=O)O)CC1", "activity change": "-119% (active)"}
{"smiles": "Cc1ccc(CN(C)Cc2cc(=O)oc3cc(C)c(Cl)cc23)cc1", "activity change": "-12.5%"}
{"smiles": "O=C(Nc1c(-c2ccccc2)nc2c(Br)cc(Br)cn12)c1ccco1", "activity change": "-72.2% (active)"}
{"smiles": "COc1ccc(C(CNC(=O)CSc2ccccc2)N2CCOCC2)cc1", "note": "(stereo unspecified)", "activity change": "1.87%"}
{"smiles": "CCCCCCNC(=O)O[C@]12C[C@@H](C(=O)OC)[C@@H](C(=O)OC)C[C@@]1(O)CN(S(=O)(=O)c1ccc(C)cc1)C2", "activity change": "-9.12%"}
{"smiles": "O=NN(CCCl)C(=O)NCCc1cccc[n+]1[O-]", "activity change": "-3.54%"}
{"smiles": "O=C(Nc1ccncc1)Nc1ccc(F)cc1", "activity change": "20.7%"}
{"smiles": "O=C(CC(CC(=O)c1ccccc1)c1ccco1)c1ccccc1", "activity change": "-1.01%"}
{"smiles": "CCc1nc2c(=O)[nH]cnc2o1", "activity change": "2.34%"}
{"smiles": "O=C1c2ccccc2C(=O)c2c1cccc2N1CCN(Cc2ccccc2)CC1", "activity change": "-89.4% (active)"}
{"smiles": "C[C@H]1CN([C@@H](C)CO)C(=O)c2cc(Br)cnc2O[C@H]1CN(C)S(=O)(=O)c1cccs1", "activity change": "-4.3%"}
{"smiles": "c1ccc(CNCc2ccc(CNCc3ccccc3)cc2)cc1", "activity change": "1.02%"}
{"smiles": "N#CCCC(C#N)(c1cccnc1)N1CCOCC1", "note": "(stereo unspecified)", "activity change": "7.47%"}
{"smiles": "Cc1ccc(NC(=O)COC(=O)CN2CCSC2=O)cc1F", "activity change": "-8.22%"}
{"smiles": "CCOC(=O)N1CCN(C(=O)C2CCN(S(=O)(=O)c3cc(Cl)ccc3OCC)CC2)CC1", "activity change": "-0.753%"}
{"smiles": "CCOC(=O)Cn1c(-c2cccnc2Cl)nc2ccccc21", "activity change": "-86.5% (active)"}
{"smiles": "CCC(CC)COC(=O)C1=C(C)NC(=O)NC1c1ccc([N+](=O)[O-])cc1", "note": "(stereo unspecified)", "activity change": "10.1%"}
{"smiles": "CCc1ccc(NC(=O)CN2CCC(C(=O)c3ccc(OC)cc3)CC2)cc1", "activity change": "-75.5% (active)"}
{"smiles": "Cc1ccc(NC(=O)c2ccco2)cc1", "activity change": "4.6%"}
{"smiles": "CNC(=O)C1CCN(S(=O)(=O)c2c(C)noc2/C=C/c2cccc(C)c2)CC1", "activity change": "-0.856%"}
{"smiles": "CN(C)/C=C(/C(=O)c1ccccc1Cl)S(C)(=O)=O", "activity change": "-180% (active)"}
{"smiles": "COc1ccc(-c2c(C#N)cnc(C)c2C)c(O)c1OC", "activity change": "1.89%"}
{"smiles": "CCN(CC)C(=O)C1=C(C)N(Cc2ccc(F)cc2)C(=O)C(CC(=O)NC2CCCC2)C1", "note": "(stereo unspecified)", "activity change": "-23.9%"}
{"smiles": "O=C(CCN1C(=O)c2ccccc2C1=O)Nc1cccc(F)c1", "activity change": "3.35%"}
{"smiles": "COC(=O)C[C@H]1C[C@@H]2c3cc(N(C)C)ccc3O[C@@H]2[C@H](CO)O1", "activity change": "2.06%"}
{"smiles": "CCc1ccccc1OCC(=O)Nc1nnc(C2CC2)s1", "activity change": "-8.55%"}
{"smiles": "Cc1ccc2nc(-c3ccc(NC(=O)c4cccnc4)cc3)oc2c1", "activity change": "-11.7%"}
{"smiles": "CC(NC(=O)c1cc(-c2ccccc2)on1)c1ccccc1", "note": "(stereo unspecified)", "activity change": "-114% (active)"}
{"smiles": "COc1ccccc1NC(=O)CCN1CCN(c2ccc(Cl)cc2)CC1", "activity change": "-5.85%"}
{"smiles": "O=C(CN1CCN(c2ccccc2)CC1)Nc1ccc(F)cc1", "activity change": "0.316%"}
{"smiles": "Cc1nc(N2CCOCC2)c2c(C)c(C(=O)Nc3ccc(C(F)(F)F)cc3)sc2n1", "activity change": "-41.2%"}
{"smiles": "Cc1ccc(NC(=O)c2ccc(Oc3ncccn3)cc2)cc1", "activity change": "10.8%"}
{"smiles": "CC(=O)c1ccccc1NC(=O)COC(=O)C1COc2ccccc2O1", "note": "(stereo unspecified)", "activity change": "-5.39%"}
{"smiles": "C[N+]1(CC(O)COc2ccccc2)CCN(C(=O)c2ccc([N+](=O)[O-])cc2)CC1", "note": "(stereo unspecified)", "activity change": "-11.2%"}
{"smiles": "c1ccc(Cn2nnc3c(NCC4CC4)ncnc32)cc1", "activity change": "-1.53%"}
{"smiles": "CC(=O)Nc1c(-c2ccc(C)cc2)nc2ccc(Cl)cn12", "activity change": "2.86%"}
{"smiles": "O=[N+]([O-])c1cccc(S(=O)(=O)N2CCCCCC2)c1", "activity change": "-16.9%"}
{"smiles": "O[C@@H]1C[C@H](c2ccccc2)N(Cc2cccs2)C[C@H]1n1cc(C2CC2)nn1", "activity change": "-10.3%"}
{"smiles": "Cc1ccc(C(=O)NNC(=O)c2cc3cc4ccccc4nc3s2)cc1", "activity change": "-14.6%"}
{"smiles": "O=C(/C=C/c1ccc(Cl)cc1)N1CCN(c2ccccc2[N+](=O)[O-])CC1", "activity change": "-108% (active)"}
{"smiles": "CCCCN(CCCC)C(=O)CCS(=O)(=O)c1ccc2c(c1)n(C)c(=O)c(=O)n2C", "activity change": "-1.58%"}
{"smiles": "Cc1cc(-c2ccc(C)c(S(=O)(=O)NC(C)Cc3ccco3)c2)on1", "note": "(stereo unspecified)", "activity change": "-6.2%"}
{"smiles": "O=C(CSc1nnc(-c2cnccn2)n1Cc1ccco1)c1ccc(Cl)c(Cl)c1", "activity change": "-196% (active)"}
{"smiles": "CCN(CC)C(=O)C1=C(C)N(Cc2ccc(F)cc2)C(=O)C(CC(=O)NCc2cccc3ccccc23)C1", "note": "(stereo unspecified)", "activity change": "10.8%"}
{"smiles": "COc1ccc(CC(=O)Nc2c(C(N)=O)oc3ccccc23)cc1", "activity change": "-8.15%"}
{"smiles": "Cc1cccc(C(=O)NC2CCN(CC(=O)Nc3cccc(Cl)c3)CC2)c1", "activity change": "-1.48%"}
{"smiles": "COc1ccc(Nc2nc(-c3ccccc3)cs2)cc1", "activity change": "-83.5% (active)"}
{"smiles": "COc1cccc(N2CC(NS(=O)(=O)c3ccc(Cl)cc3)CC2=O)c1", "note": "(stereo unspecified)", "activity change": "25.6%"}
{"smiles": "Cc1ccc(NC(=S)N/N=C2/CCCc3c(C)cc(C)cc32)cc1", "activity change": "-3.22%"}
{"smiles": "COc1ccc(Cl)cc1NC(=O)CN(C)C(=O)c1cn(-c2ccccc2)nc1-c1cccs1", "activity change": "-9.77%"}
{"smiles": "O=C(Nc1cc(F)ccc1F)c1ccc2c(=O)n3c(nc2c1)CCC3", "activity change": "-2.54%"}
{"smiles": "O=C(O)c1ccc(F)c(S(=O)(=O)Nc2ccccc2)c1", "activity change": "-0.905%"}
{"smiles": "CCN(CC)C(=O)C1=C(C)N(Cc2ccc(OC)cc2)C(=O)C(CC(=O)NCCCCc2ccccc2)C1", "note": "(stereo unspecified)", "activity change": "-3.76%"}
{"smiles": "COc1cc(C2C(C(=O)Nc3ccccc3OC)=C(C)Nc3ncnn32)ccc1O", "note": "(stereo unspecified)", "activity change": "-70.3% (active)"}
{"smiles": "COC(=O)c1cccc(NC(=O)CN2CCC(NC(=O)c3cc(OC)c(OC)c(OC)c3)CC2)c1", "activity change": "-11.4%"}
{"smiles": "CCc1ccc(S(=O)(=O)Nc2cc3c(cc2N2CCCCC2)n(C)c(=O)c(=O)n3C)cc1", "activity change": "-8.37%"}
{"smiles": "O=C(O)C1=C(C(=O)O)C2CCC1C2", "activity change": "1.57%"}
{"smiles": "Nc1ccc2nc3c(=O)[nH]c(=S)[nH]c3nc2c1", "activity change": "-92.4% (active)"}
{"smiles": "CN(Cc1ccccc1)C(=O)CCC1CCN(C(=O)c2ccco2)CC1", "activity change": "-7.93%"}
{"smiles": "CSc1ncc(C(=O)Nc2ccc(C)cc2C)c(C)n1", "activity change": "-183% (active)"}
{"smiles": "CCOCCc1nn2c(=O)cc(CSCC(=O)Nc3cccc(C)c3C)nc2s1", "activity change": "4.66%"}
{"smiles": "CCCNC(=O)C1CC(=O)N(c2ccc(OCc3ccccc3)cc2)C1", "note": "(stereo unspecified)", "activity change": "-2.11%"}
{"smiles": "CC(OC(=O)c1cccnc1Cl)C(=O)NC1CCCCC1", "note": "(stereo unspecified)", "activity change": "22.3%"}
{"smiles": "Cc1ccc(C(CNC(=O)Nc2cccc(C)c2)N2CCN(C)CC2)cc1", "note": "(stereo unspecified)", "activity change": "3.75%"}
{"smiles": "CCCc1nn2c(=O)cc(CSCC(=O)Nc3cccc(C)c3)nc2s1", "activity change": "-91.5% (active)"}
{"smiles": "CC(OC(=O)c1ccc(NC(=O)CC#N)cc1)C(=O)Nc1ccc(S(=O)(=O)N2CCCC2)cc1", "note": "(stereo unspecified)", "activity change": "8.99%"}
{"smiles": "Cc1ccc(C(=O)Nc2ccccc2-c2ccccc2)cc1S(=O)(=O)Nc1ccccc1", "activity change": "-81.2% (active)"}
{"smiles": "CC[C@]1(C(=O)OC)[C@H]2C(=O)N(Cc3ccccc3)C(=O)[C@H]2[C@H]2CN=C(SCc3ccccc3)N21", "activity change": "14.7%"}
{"smiles": "CN(C)C(CNC(=O)c1cccc(S(=O)(=O)N2CCc3ccccc3C2)c1)c1ccccc1", "note": "(stereo unspecified)", "activity change": "-1.69%"}
{"smiles": "COc1ccc(C2C(C#N)=C(N)Oc3n[nH]c(C)c32)cc1CN1CCN(c2ccc(F)cc2)CC1", "note": "(stereo unspecified)", "activity change": "-93.4% (active)"}
{"smiles": "O=C(CSc1ncn[nH]1)Nc1nc2c(F)c(F)c(F)cc2s1", "activity change": "-9.38%"}
{"smiles": "COc1ccccc1NC(=O)C1=C(C)Nc2ncnn2C1c1ccc(C)o1", "note": "(stereo unspecified)", "activity change": "0.24%"}
{"smiles": "Cc1ccc(OS(=O)Nc2cccc3nccnc23)cc1", "note": "(stereo unspecified)", "activity change": "-73.2% (active)"}
{"smiles": "O=C(CN1CCN(C(=O)c2ccco2)CC1)Nc1ccc2c(c1)OCO2", "activity change": "0.979%"}
{"smiles": "O=C(N=C1SC2CS(=O)(=O)CC2N1Cc1ccccc1)c1ccccc1", "note": "(stereo unspecified)", "activity change": "-10.6%"}
{"smiles": "Cc1ccc(S(=O)(=O)N2C[C@H]3C(=O)C[C@@H](c4cccc5ccccc45)N(S(=O)(=O)c4ccc(C)cc4)[C@H]3C[C@H]2c2ccc(Cl)cc2)cc1", "activity change": "5.42%"}
{"smiles": "C[C@@H]1Cn2cnc(C(=O)Nc3ccc(CNC(=O)OC(C)(C)C)cc3)c2C(=O)N1", "activity change": "-19.4%"}
{"smiles": "O=C(Nc1ccc(Cl)cn1)c1ccccc1-c1ccccc1", "activity change": "-14.9%"}
{"smiles": "CC(C)(C)N(CC#CCC(O)(c1ccccc1)C1CCCC1)CCO", "note": "(stereo unspecified)", "activity change": "-6.97%"}
